Assay outcomes as filed in PubChem BioAssay.
Most compounds without a hit are left out; they make up all but 2% or so of the library.
MBNL1 CUG block: MBNL1-poly(CUG) RNA binding inhibition; hit rate 0.036% among 280,000; Q9NR56; TR-FRET MBNL1-His/biotin-(CUG)12 binding, 665/545 ratio; Potency, µM (highest dose often 57.5 µM), inactives show at the top dose activity change, negative = inhibition, hits mostly inhibitors; active = well fitted inhibition curve with a large enough effect in the signal ratio, with a control signal flat, not every such curve was filed as active; inconclusive = small, poorly fitted or top-dose-only effect, or effect the other way, or a change in a side signal; inactive = no such curve, though single readings can be large or run the other way; the % refers to the signal ratio; also: % is scaled to controls: 0 for no effect and ±100 for the full control effect
Target sequence (Q9NR56 whole entry, looked up): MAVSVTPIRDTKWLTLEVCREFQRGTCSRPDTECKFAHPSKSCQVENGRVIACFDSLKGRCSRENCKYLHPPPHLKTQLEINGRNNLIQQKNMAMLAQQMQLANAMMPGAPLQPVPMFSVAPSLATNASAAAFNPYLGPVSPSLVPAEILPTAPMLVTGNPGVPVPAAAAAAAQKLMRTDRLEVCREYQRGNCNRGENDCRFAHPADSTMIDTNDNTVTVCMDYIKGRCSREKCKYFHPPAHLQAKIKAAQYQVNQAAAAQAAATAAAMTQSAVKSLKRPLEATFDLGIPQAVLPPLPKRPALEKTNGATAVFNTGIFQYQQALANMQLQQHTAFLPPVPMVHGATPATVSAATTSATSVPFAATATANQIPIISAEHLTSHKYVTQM
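TR-FRET between His-tagged MBNL1 and biotin-(CUG)12 RNA, detected with Tb anti-His antibody (0.055 ng/ul) and streptavidin-XL665 (5 nM), 60 min at room temperature. Compounds titrated 92 nM to 58 uM; 665/545 nm ratio normalized to buffer and complex controls.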
aSyn rescue: inhibitors of alpha-synuclein toxicity in yeast. Yeast expressing alpha-synuclein, growth rescue, BacTiter-Glo, 24 h. Potency, µM (titrated, usually from 46.1 µM), inactives show at the top dose growth rescue (activation), most hits filed as activators. hit rate 0.14% among 370,000; also: % of control where 0% means no effect; nearly all actives have a fitted effect of over 65% in size
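Rescue of yeast growth: cells expressing toxic alpha-synuclein, induced in galactose at OD600 0.02, incubated with compound 24 h at 30 C. ATP luminescence quantified growth; inhibitors of toxicity appear as activators.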
TDP-43 yeast inh: TDP-43 toxicity inhibition in yeast; TDP-43 expressing yeast growth rescue, BacTiter-Glo, 24 h; Potency, µM (doses to about 46.1 µM), for the others: top-dose growth rescue (activation), hits mostly activators; hit rate 1.8% among 410,000; AID 652104; also: % of control where 0% means no effect; nearly all actives have a fitted effect of over 50% in size
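Cell-based yeast growth screen: TDP-43 expression induced in galactose, inoculum OD600=0.02 after raffinose pregrowth to mid-log. Read-out BacTiter-Glo luminescence at 24 hr, 30 deg C; inhibition of toxicity seen as signal increase.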
FUS yeast rescue: rescues growth of FUS-expressing yeast. Potency, µM (titrated, usually from 76.6 µM), actives largely listed as activators. S. cerevisiae FUS-expressing, growth rescue, OD600, 24 h. hit rate 0.24% among 390,000;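 also: plate controls were DMSO vehicle for no effect and reference control for full effect; nearly all actives have a fitted effect of over 55% in size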
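Read-out: OD at 600 nm after 24hr at 30C, reporting rescue of FUS-induced yeast toxicity. Cells at OD 0.005 in galactose (2%) minimal medium; compounds tested in a dilution series; CP55940 titration from 92uM final as control.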
Abeta rescue: restores growth of yeast expressing A-beta42 peptide; yeast expressing A-beta42, growth rescue, OD600, 48 h; response scale: 0% DMSO, 100% iron-clioquinol control; hit rate 0.063% among 410,000; Potency, µM (top dose mostly 46.1 µM), actives largely listed as activators; AID 1347071; also: nearly all actives have a fitted effect of over 55% in size
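Growth rescue measured by 600 nm absorbance after 48 h yeast culture at 30 C with compound. Values normalized between DMSO and an equimolar ferric chloride plus clioquinol control.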
Glioma ERSR ind: inducers of ER stress response in human glioma cells | U87-MG GRP78 promoter luciferase reporter, 16 h | Potency, µM, inactives show at the top dose activation, actives largely listed as activators | hit rate 0.02% among 420,000; also: series mostly up to about 76 µM; % of control where 0% means no effect; nearly all actives have a fitted effect of over 35% in size
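Stably transfected U87-MG glioma cells carrying a GRP78-based luciferase sensor; 16 h compound incubation. Luminescence end-point read 10 min after Bright-Glo addition at room temperature.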
* = called active by the depositor. Unless noted, calls follow the shape of the dose curve; as a rule, active = well fitted curve in the direction sought with a large enough effect; inconclusive = small, poorly fitted or top-dose-only effect, or another doubt; inactive = no such curve, though single readings can be large; an effect the other way counts as inactive or inconclusive. Potency is read from the fitted curve at half-maximal effect.

Screening Cc1noc(C)c1CCC(=O)N1CCOc2ccc(CN3CCN(c4ccccn4)CC3)cc2C1 returned Glioma ERSR ind -5%.
`Oc1ccc(N=Nc2ccccc2)cc1` gave MBNL1 CUG block 8%, aSyn rescue -15%, TDP-43 yeast inh 18µM*, FUS yeast rescue inactive, Abeta rescue inactive and Glioma ERSR ind inconclusive.
Cc1ccc(C(C)C)c(OCCSc2nc3ccccc3n2CC(O)CO)c1 (configuration not stated) was read as TDP-43 yeast inh 35µM*, FUS yeast rescue inactive, Abeta rescue inactive and Glioma ERSR ind -4%.
For CC12CCC3C(=CCc4cc(O)ccc43)C1CCC2=O (configuration not stated) the results were Glioma ERSR ind 5%.
For Cc1ncc2c(c1CNC(=O)c1ccc3c(c1)OCO3)CCN(C(=O)c1cc3ccccc3n1C)C2 the results were Glioma ERSR ind -3%.
Clc1cccc(Cc2c(-c3cccc(Cl)c3)nc3c4ccccc4ccn23)c1 was read as aSyn rescue -7%, TDP-43 yeast inh 17%, FUS yeast rescue inactive and Abeta rescue inactive.
`O=C(NCc1ccccn1)c1cnn(-c2nccc(-c3ccccc3F)n2)c1C1CC1` gave Glioma ERSR ind 1%.
Screening c1ccc(-c2nnc(CN3CCN(c4ccccc4)CC3)o2)cc1 returned MBNL1 CUG block -4%, aSyn rescue -1%, TDP-43 yeast inh 24%, FUS yeast rescue inactive, Abeta rescue inactive and Glioma ERSR ind -3%.
For Cc1ccc(C)c(N2CCN(C(=O)c3ccc4[nH]c(C)c(C)c4c3)CC2)c1 the results were TDP-43 yeast inh -14%, FUS yeast rescue inactive, Abeta rescue inactive and Glioma ERSR ind -1%.
`COc1ccc(C(=O)N/N=C(\c2ccccc2)c2ccccn2)cc1` gave aSyn rescue -25%, TDP-43 yeast inh 22µM*, Abeta rescue inactive and Glioma ERSR ind 3%.
`Cc1cccc2sc(NNC(=O)C3COc4ccccc4O3)nc12` (configuration not stated) gave MBNL1 CUG block -8%, aSyn rescue 8%, TDP-43 yeast inh inconclusive, FUS yeast rescue inactive, Abeta rescue inactive and Glioma ERSR ind 0%.
For COc1ccc(CCN(C)C(=O)c2cnn(-c3nccc(-c4ccc(C)o4)n3)c2C)cc1OC the results were Glioma ERSR ind -4%.
CCCCN(C(=O)CSc1nn(-c2ccc(F)cc2)c(=S)s1)c1c(N)n(CCCC)c(=O)[nH]c1=O was read as aSyn rescue -4%, TDP-43 yeast inh -17%, FUS yeast rescue 7.1µM*, Abeta rescue inactive and Glioma ERSR ind -1%.
Screening COc1ccc(CN(C)C(=S)Nc2ccc(Cl)cc2)cc1 returned MBNL1 CUG block -3%, aSyn rescue -18%, TDP-43 yeast inh 12%, FUS yeast rescue inactive, Abeta rescue 11µM* and Glioma ERSR ind -5%.
`COc1cc(NC(=O)Nn2cnnc2)cc(OC)c1OC` gave MBNL1 CUG block -10%, aSyn rescue -1%, TDP-43 yeast inh -12%, FUS yeast rescue inactive, Abeta rescue inactive and Glioma ERSR ind -3%.
Nc1ccc2c(c1Br)Cc1ccccc1-2 was read as aSyn rescue -11%, TDP-43 yeast inh 35µM*, FUS yeast rescue inactive, Abeta rescue inactive and Glioma ERSR ind 2%.
`COc1ccccc1-c1cccc([C@@H]2C[C@H]3[C@H](CON3C)CN2C(=O)CCc2ccccc2)c1` gave aSyn rescue 15%, TDP-43 yeast inh 28µM*, FUS yeast rescue inactive, Abeta rescue inactive and Glioma ERSR ind -2%.
`CC(C)CCNC(=O)c1nn(C)c2c1CSc1ccccc1-2` gave TDP-43 yeast inh inconclusive, FUS yeast rescue inactive, Abeta rescue inactive and Glioma ERSR ind 3%.
For COc1ccc(CN2C[C@H](Sc3nc4ccccc4[nH]3)C[C@H]2C(=O)N2CCCN(C)CC2)cc1C the results were Glioma ERSR ind -3%.
For COc1cc(-c2cc(OC)c3c(C)oc(C)c3c(=O)c2)ccc1OC(=O)c1ccccc1Cl the results were TDP-43 yeast inh 13%, FUS yeast rescue 13µM*, Abeta rescue inactive and Glioma ERSR ind -4%.
`Cc1ccc(C(=O)Nc2cccnc2Oc2ccc(Cl)cc2)cc1` gave aSyn rescue 3%, TDP-43 yeast inh -3%, FUS yeast rescue inactive, Abeta rescue inactive and Glioma ERSR ind 1%.
Screening COc1ccc(C(C)(O)c2nc(-c3cnc4ccccc4c3)cs2)cc1 (configuration not stated) returned aSyn rescue inconclusive, TDP-43 yeast inh 35µM*, FUS yeast rescue inactive, Abeta rescue inactive and Glioma ERSR ind -1%.
For Cc1noc(C)c1C(=O)N1CCC2(CCCN(Cc3ccccc3)C2)CC1 the results were Glioma ERSR ind -3%.
O=C1c2sc3nc4n(c(=O)c3c2CCC1Br)CCCCC4 (configuration not stated) was read as MBNL1 CUG block inconclusive, aSyn rescue 9%, TDP-43 yeast inh 13µM*, FUS yeast rescue inconclusive, Abeta rescue inactive and Glioma ERSR ind 2%.
`Cc1cc(N(C)C)cc(C)c1/C=C/c1ccnc2ccccc12` gave Glioma ERSR ind 8%.
Screening c1csc(-c2nnc(N3CCCCCC3)c3ccccc23)c1 returned MBNL1 CUG block 14%, aSyn rescue 0%, TDP-43 yeast inh -21%, FUS yeast rescue inactive, Abeta rescue inactive and Glioma ERSR ind 6%.
CC(C)N(Cc1nc(-c2ccccc2)no1)C(=O)CN(C)S(=O)(=O)c1ccccc1 was read as MBNL1 CUG block 2%, aSyn rescue 13%, TDP-43 yeast inh 13µM*, FUS yeast rescue inactive, Abeta rescue inactive and Glioma ERSR ind -5%.
`O=C(c1ccco1)N(Cc1ccc([N+](=O)[O-])cc1)c1ccc(Br)cc1` gave MBNL1 CUG block 17%, aSyn rescue 1%, TDP-43 yeast inh 32µM*, FUS yeast rescue inactive, Abeta rescue inactive and Glioma ERSR ind -1%.
Screening CN(C)CCCNc1cc(C(C)(C)C)nc2c(-c3ccc(Cl)cc3)cnn12 returned MBNL1 CUG block 0%, aSyn rescue -25%, TDP-43 yeast inh -13%, FUS yeast rescue inactive, Abeta rescue inactive and Glioma ERSR ind -15%.
